Source: PubChem BioAssay (NCATS)
Inconclusive results are not listed. Calls of active or inactive are those of the source. Calls follow the shape of the dose curve; as a rule, active = well fitted cell-killing curve with a large enough effect; inconclusive = small, poorly fitted or top-dose-only effect, or effect the other way; inactive = flat fitted curve, though single readings scatter. Where a SMILES comes first, the peptide text is derived from it. [ ]: non-standard residue; d: D form. ξ: configuration not given here. ξPhe(βξ-Me) = CC(c1ccccc1)C(N)C(=O)O; GABA = NCCCC(=O)O

Key:
Experiment in all cases: Primary qHTS to identify gynecologic anti-cancer compounds using libraries of approved drugs and bioactive compounds (AID 1345084); also: nearly all actives have a fitted effect of over 55% in size
C33A = conditions: Gynecologic cancer cell panel viability, ATPlite luminescence, 48 h; series mostly up to 57.5 µM
Method in brief: (§1)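 In this quantitative HTS, cell killing is estimated from loss of ATP-dependent luciferase light. Cells see five compound concentrations over a 48 h exposure.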

CAOV3 = conditions: Gynecologic cancer cell panel viability, ATPlite luminescence, 48 h; series mostly up to 57.5 µM
Method in brief: as §1

CASKI = conditions: Gynecologic cancer cell panel viability, ATPlite luminescence, 48 h; series mostly up to 57.5 µM
Method in brief: as §1

Es-2 = conditions: Gynecologic cancer cell panel viability, ATPlite luminescence, 48 h; series mostly up to 57.5 µM
Method in brief: as §1

HeLa = conditions: Gynecologic cancer cell panel viability, ATPlite luminescence, 48 h; series mostly up to 57.5 µM
Method in brief: as §1

Hek293T = conditions: Gynecologic cancer cell panel viability, ATPlite luminescence, 48 h, control line for the selectivity index; series mostly up to 57.5 µM
Method in brief: as §1

JEG-3 = conditions: Gynecologic cancer cell panel viability, ATPlite luminescence, 48 h; series mostly up to 57.5 µM
Method in brief: as §1
% is scaled to controls: 0 for no effect and ±100 for the full control effect.

C[C@@H]1C(=O)O[C@H]2[C@H]1CC[C@@]1(C)C(=O)C=C[C@](C)(O)[C@H]21
inactive: Potency (C33A) | Potency (CAOV3) | Potency (CASKI) | Potency (Es-2) | Potency (HeLa) | Potency (Hek293T) | Potency (JEG-3)

CC[C@H](C)/C=C(C)/C=C/C(=O)Cc1cc(O)c(C)c(O)c1C=O
inactive: Potency (C33A) | Potency (CAOV3) | Potency (CASKI) | Potency (Es-2) | Potency (HeLa) | Potency (Hek293T) | Potency (JEG-3)

C/C=C(/C)C(=O)O[C@H]1C=C(C)C[C@H](OC(=O)c2ccc(O)cc2)C2[C@](O)(C(C)C)CC[C@@]21C (stereo partly drawn)
inactive: Potency (C33A) | Potency (CAOV3) | Potency (CASKI) | Potency (Es-2) | Potency (HeLa) | Potency (Hek293T) | Potency (JEG-3)

O=C1N(CC2CCCCN2)CCN1c1ccccc1 (stereo not drawn)
inactive: Potency (C33A) | Potency (CAOV3) | Potency (CASKI) | Potency (Es-2) | Potency (HeLa) | Potency (Hek293T) | Potency (JEG-3)

C=CC1C(O[C@@H]2O[C@H](CO)[C@@H](O)[C@H](O)[C@H]2O)OC=C(C(=O)OC)C1CC(=O)O (stereo partly drawn)
inactive: Potency (C33A) | Potency (CAOV3) | Potency (CASKI) | Potency (Es-2) | Potency (HeLa) | Potency (Hek293T) | Potency (JEG-3)

O=C1Nc2ccc(O)cc2O[C@H]1O[C@@H]1O[C@H](CO)[C@@H](O)[C@H](O)[C@H]1O
inactive: Potency (C33A) | Potency (CAOV3) | Potency (CASKI) | Potency (Es-2) | Potency (HeLa) | Potency (Hek293T) | Potency (JEG-3)

C=C1C2(CCC(=O)OC2(C)C)CC(OC(=O)/C(C)=C/C)C2(C)C13OC14C(=O)OC(C)(C(=O)C12C(=O)OC4C)C3OC(C)=O (stereo not drawn)
inactive: Potency (C33A) | Potency (CAOV3) | Potency (CASKI) | Potency (Es-2) | Potency (HeLa) | Potency (Hek293T) | Potency (JEG-3)

Cc1cc(O)c(C(C)C)cc1O[C@@H]1O[C@H](CO)[C@@H](O)[C@H](O)[C@H]1O
inactive: Potency (C33A) | Potency (CAOV3) | Potency (CASKI) | Potency (Es-2) | Potency (HeLa) | Potency (Hek293T) | Potency (JEG-3)

Cc1nn(C)c(COc2ccc(N3CCN(S(=O)(=O)N(C)C)CC3)cc2)c1-c1cccc2c(CCCOc3cccc4ccccc34)c(C(=O)O)n(CCN3CCOCC3)c12
inactive: Potency (C33A) | Potency (CAOV3) | Potency (CASKI) | Potency (Es-2) | Potency (HeLa) | Potency (Hek293T) | Potency (JEG-3)

COC(=O)[C@]12C(=O)C(C)=C(O)[C@@]1(C)C(C)=CC1[C@@]34CC[C@@H](OC(C)=O)C(C)(C)C3[C@H](C[C@]12C)OC4=O (stereo partly drawn)
inactive: Potency (C33A) | Potency (CAOV3) | Potency (CASKI) | Potency (Es-2) | Potency (HeLa) | Potency (Hek293T) | Potency (JEG-3)

COc1c(C(CC(C)C)OC(C)=O)ccc(Oc2c(O)cc(C)cc2/C=C/C(C)=O)c1C(=O)O (stereo not drawn)
inactive: Potency (C33A) | Potency (CAOV3) | Potency (CASKI) | Potency (Es-2) | Potency (HeLa) | Potency (Hek293T) | Potency (JEG-3)

NCCCC[C@H](NC(=O)[C@@H]1Cc2ccccc2CN1C(=O)CCC(=O)c1ccccc1)C(=O)NCC(c1ccccc1)c1ccccc1
inactive: Potency (C33A) | Potency (CAOV3) | Potency (CASKI) | Potency (Es-2) | Potency (HeLa) | Potency (Hek293T) | Potency (JEG-3)

CC(C)CC1NC(=O)C(C(C)c2ccccc2)NC(=O)C(C(C)C)NC(=O)C(C)NC(=O)CCCNC(=O)C(Cc2c[nH]c3ccccc23)NC(=O)C(C)NC1=O (stereo not drawn) (cyclo([GABA]AV[ξPhe(βξ-Me)]LAW); configuration not given here)
inactive: Potency (C33A) | Potency (CAOV3) | Potency (CASKI) | Potency (Es-2) | Potency (HeLa) | Potency (Hek293T) | Potency (JEG-3)

C[C@H](NCc1ccc(OCc2ccccc2F)cc1)C(N)=O
inactive: Potency (C33A) | Potency (CAOV3) | Potency (CASKI) | Potency (Es-2) | Potency (HeLa) | Potency (Hek293T) | Potency (JEG-3)

CCNC(=O)[C@H]1O[C@H](n2cnc3c(NCC(c4ccccc4)c4ccccc4)nc(C(=O)NCCNC(=O)NC4CCN(c5ccccn5)CC4)nc32)[C@H](O)[C@@H]1O
inactive: Potency (C33A) | Potency (CAOV3) | Potency (CASKI) | Potency (Es-2) | Potency (HeLa) | Potency (Hek293T) | Potency (JEG-3)

O=c1c2ccccc2nc2n1CCC2O (stereo not drawn)
inactive: Potency (C33A) | Potency (CAOV3) | Potency (CASKI) | Potency (Es-2) | Potency (HeLa) | Potency (Hek293T) | Potency (JEG-3)

CC1(CO)CC2C(O)C(=O)C3(CO)CC3(C)C2C1 (stereo not drawn)
inactive: Potency (C33A) | Potency (CAOV3) | Potency (CASKI) | Potency (Es-2) | Potency (HeLa) | Potency (Hek293T) | Potency (JEG-3)

COc1cc2c(cc1OC)CN(C(=O)[C@@H](NCc1ccncc1)C(C)(C)C)CC2
inactive: Potency (C33A) | Potency (CAOV3) | Potency (CASKI) | Potency (Es-2) | Potency (HeLa) | Potency (Hek293T) | Potency (JEG-3)

CC1OC(OC2C(C)OC(OC3C(OC(=O)/C=C/c4ccc(O)cc4)C(CO)OC(OC4(COC(=O)/C=C/c5ccc(O)cc5)OC(CO)C(O)C4O)C3OC3OCC(O)(CO)C3O)C(O)C2O)C(O)C(O)C1O (stereo not drawn)
inactive: activity change, negative = cytotoxicity (C33A) 4.08% [at 11.6 µM] | activity change, negative = cytotoxicity (CAOV3) -2.97% [at 11.6 µM] | activity change, negative = cytotoxicity (CASKI) 10% [at 11.6 µM] | activity change, negative = cytotoxicity (Es-2) -0.759% [at 11.6 µM] | activity change, negative = cytotoxicity (HeLa) -8.01% [at 11.6 µM] | activity change, negative = cytotoxicity (Hek293T) 0.502% [at 11.6 µM] | activity change, negative = cytotoxicity (JEG-3) 2.4% [at 11.6 µM]
